Among the data in PubChem BioAssay (EPA / NIEHS) are AC50 and outcome values, retold here.

Assay [1] deals with human CYP2C9, CYP2C9 (gene 1559) (UniProt P11712). In words: NVS_ADME_hCYP2C9: NovaScreen (NVS) CYP450-related Enzyme Activity (ADME) Assay for human CYP2C9 (AID 2283108). An outline of the steps:
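Recombinant human CYP2C9 expressed in SF9 cells, fluorogenic substrate, fluorescence read 0.75 h after dosing. Chemicals first run in duplicate at 10 uM, with actives followed in concentration series; loss of signal versus acetonitrile baseline.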

In assay [2] the target is Cytochrome P450 2C19 (Homo sapiens) (UniProt P33261). In words: NVS_ADME_hCYP2C19: NovaScreen (NVS) CYP450-related Enzyme Activity (ADME) Assay for human CYP2C19 (AID 2283113).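 Also: potency for inhibition seen as loss of fluorescent signal.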 An outline of the steps:
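Biochemical CYP2C19 inhibition screen: insect-cell recombinant protein plus fluorescent substrate, 1 h, fluorescence intensity. Acetonitrile defined baseline activity. Single 10 uM concentration in duplicate, with concentration-response follow-up for actives.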

For assay [3], the target named is human CYP2B6, CYP2B6 (gene 1555) (UniProt P20813). The experiment in a line: NVS_ADME_hCYP2B6: NovaScreen (NVS) CYP450-related Enzyme Activity (ADME) Assay for human CYP2B6 (AID 2283101). The procedure, abridged: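 Fluorescence-based enzyme activity of recombinant human CYP2B6, measured 1 h post-dose against acetonitrile vehicle baseline. Screened at a single concentration of 10 uM in duplicate before concentration-response follow-up.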

In assay [4] the target is human CYP2D6, CYP2D6 (gene 1565) (UniProt P10635). The experiment in a line: NVS_ADME_hCYP2D6: NovaScreen (NVS) CYP450-related Enzyme Activity (ADME) Assay for human CYP2D6 (AID 2283107). An outline of the steps:
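Biochemical fluorescence assay, insect-cell-derived enzyme. Read at 1 h; inhibition taken from loss of signal against acetonitrile. Screened at 10 uM in duplicate, with concentration series for actives.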

Assay [5] has as its target rat CYP2C11, Cyp2c11 (gene 29277) (UniProt P08683). The experiment in a line: NVS_ADME_rCYP2C11: NovaScreen (NVS) CYP450-related Enzyme Activity (ADME) Assay for rat CYP2C11 (AID 2283118). An outline of the steps: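 Screened first at 10 uM in duplicate, hits followed by concentration-response. Recombinant rat enzyme activity monitored by fluorescence 0.33 h post-dosing, normalised to acetonitrile negative control.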

Assay [6] has as its target rat CYP3A2, Cyp3a2 (gene 266682) (UniProt P05183). The experiment in a line: NVS_ADME_rCYP3A2: NovaScreen (NVS) CYP450-related Enzyme Activity (ADME) Assay for rat CYP3A2 (AID 2283128). An outline of the steps: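 Fluorescence readout of extracted rat CYP3A2 activity 0.5 h post-dose, acetonitrile as negative control. Single-point testing in duplicate at 10 uM, followed by concentration series to a 20 uM maximum for actives.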

Assay [7] concerns the target human CYP1A1, CYP1A1 (gene 1543) (UniProt P04798). The experiment in a line: NVS_ADME_hCYP1A1: NovaScreen (NVS) CYP450-related Enzyme Activity (ADME) Assay for human CYP1A1 (AID 2283100). An outline of the steps: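 Inhibition of recombinant CYP1A1 turnover was assessed fluorometrically in a biochemical format 1 h after compound exposure. Testing began at 10 uM in duplicate and progressed to concentration series reaching 20 uM, with on-plate positive and negative controls.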

Assay [8] has as its target rat CYP2A1, Cyp2a1 (gene 24894) (UniProt P11711). The experiment in a line: NVS_ADME_rCYP2A1: NovaScreen (NVS) CYP450-related Enzyme Activity (ADME) Assay for rat CYP2A1 (AID 2283114; active = hit-call score of the fitted dose curve at least 0.9, where 1 is the maximum; inactive = score below 0.9). The procedure, abridged:
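Cell-free fluorescence enzyme-activity read on recombinant rat CYP2A1, taken 0.75 h post-dosing. Compounds were screened in duplicate at 10 uM, then hits tested in concentration series (max 20 uM); inhibition scored relative to acetonitrile baseline.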

Assay [9] deals with rat CYP2A2, Cyp2a2 (gene 24895) (UniProt P15149). In words: NVS_ADME_rCYP2A2: NovaScreen (NVS) CYP450-related Enzyme Activity (ADME) Assay for rat CYP2A2 (AID 2283116). The procedure, abridged:
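Compounds first tested in duplicate at 10 uM, then in singleton concentration series up to 20 uM when over threshold. Activity of the recombinant enzyme read by fluorescence at 0.2 h, normalised to acetonitrile vehicle.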

The subject of the next assay is rat CYP2C6, gene 293989. The experiment in a line: NVS_ADME_rCYP2C6: NovaScreen (NVS) CYP450-related Enzyme Activity (ADME) Assay for rat CYP2C6 (AID 2283120). The procedure, abridged: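 Compounds first tested in duplicate at 10 uM, hits (e.g. 30% inhibition) re-run in singleton dose series to a 20 uM top concentration. Enzyme activity of recombinant rat CYP2C6 measured via fluorescent substrate turnover after 1 h; acetonitrile baseline.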

Assay [10] concerns the target rat CYP2D2, Cyp2d26 (gene 25053) (UniProt P10634). The experiment in a line: NVS_ADME_rCYP2D2: NovaScreen (NVS) CYP450-related Enzyme Activity (ADME) Assay for rat CYP2D2 (AID 2283124). An outline of the steps: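 Single-concentration duplicate testing at 10 uM, followed by concentration-response (top 20 uM) for chemicals passing threshold. Enzyme activity of the recombinant rat isoform measured by fluorescence after 0.75 h, acetonitrile as baseline.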

Assay [11] has as its target Cytochrome P450 3A4 (Homo sapiens) (UniProt P08684). In words: NVS_ADME_hCYP3A4: NovaScreen (NVS) CYP450-related Enzyme Activity (ADME) Assay for human CYP3A4 (AID 2283110). The procedure, abridged: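 Recombinant CYP3A4 from insect cells, fluorescence enzyme read-out, 0.33 h after chemical addition. Acetonitrile = negative control/baseline. Primary HTS: 10 uM in duplicate; actives re-tested in concentration series.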

Assay [12] addresses rat CYP2C13, Cyp2c13 (gene 171521) (UniProt P20814). In words: NVS_ADME_rCYP2C13: NovaScreen (NVS) CYP450-related Enzyme Activity (ADME) Assay for rat CYP2C13 (AID 2283121). An outline of the steps:
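Inhibition is read as decreased fluorescent product formation, referenced to acetonitrile vehicle. Cell-free recombinant rat Cyp2c13 reaction ran 0.75 hour; compounds first at 10 uM in duplicate, then concentration series for actives.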

The target of assay [13] is human Caspase 5 (CASP5), CASP5 (gene 838) (UniProt P51878). In words: NVS_ENZ_hCASP5: NovaScreen (NVS) Enzymatic Assay for human Caspase 5 (CASP5) (AID 2283137). An outline of the steps:
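Fluorescent substrate readout of CASP5 activity (loss-of-signal), measured 2 h post-dose. Protein expressed in E. coli. Primary screen duplicate at 25 uM; actives meeting threshold (e.g., 30% inhibition) rerun singleton, max 50 uM.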

Assay [14] concerns the target human Beta-secretase (BACE), BACE1 (gene 23621) (UniProt P56817). The experiment in a line: NVS_ENZ_hBACE: NovaScreen (NVS) Enzymatic Assay for human Beta-secretase (BACE) (AID 2283140).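 Also: hits are inhibitors that reduce fluorescent substrate signal versus DMSO.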 An outline of the steps:
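SF9-expressed enzyme, cell-free; fluorescent substrate readout after 1 h. Screened at 25 uM single concentration, duplicate; hits retested in concentration series. Activity relative to DMSO baseline, loss-of-signal.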

By AC50 is commonly meant the concentration at which the activity in the assay is half-maximal.

Where “and” joins values, the source holds several entries; their conditions need not be identical. Equal values may be shown once. Results filed as inconclusive are left out. Calls of active or inactive are those of the source. The calls were made as follows, unless noted: active = hit-call score of the fitted dose curve at least 0.9, where 1 is the maximum; inconclusive = response in the unintended direction; inactive = score below 0.9.

human CYP2D6, CYP2D6 (gene 1565), sequence (P10635 whole entry, looked up): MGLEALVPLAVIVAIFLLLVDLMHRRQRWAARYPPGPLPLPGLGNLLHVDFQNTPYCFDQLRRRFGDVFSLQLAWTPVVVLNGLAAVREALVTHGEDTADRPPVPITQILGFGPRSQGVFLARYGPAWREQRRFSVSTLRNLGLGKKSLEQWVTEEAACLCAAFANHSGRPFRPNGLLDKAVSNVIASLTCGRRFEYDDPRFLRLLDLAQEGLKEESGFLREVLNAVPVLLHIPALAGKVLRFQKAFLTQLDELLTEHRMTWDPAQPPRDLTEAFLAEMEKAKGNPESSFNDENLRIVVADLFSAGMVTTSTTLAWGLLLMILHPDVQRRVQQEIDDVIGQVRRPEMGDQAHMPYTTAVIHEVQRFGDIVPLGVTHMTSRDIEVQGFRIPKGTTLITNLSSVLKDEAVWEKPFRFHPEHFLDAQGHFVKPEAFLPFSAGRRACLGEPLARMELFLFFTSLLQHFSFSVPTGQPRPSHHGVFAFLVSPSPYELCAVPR
human CYP2C9, CYP2C9 (gene 1559), sequence (P11712 whole entry, looked up): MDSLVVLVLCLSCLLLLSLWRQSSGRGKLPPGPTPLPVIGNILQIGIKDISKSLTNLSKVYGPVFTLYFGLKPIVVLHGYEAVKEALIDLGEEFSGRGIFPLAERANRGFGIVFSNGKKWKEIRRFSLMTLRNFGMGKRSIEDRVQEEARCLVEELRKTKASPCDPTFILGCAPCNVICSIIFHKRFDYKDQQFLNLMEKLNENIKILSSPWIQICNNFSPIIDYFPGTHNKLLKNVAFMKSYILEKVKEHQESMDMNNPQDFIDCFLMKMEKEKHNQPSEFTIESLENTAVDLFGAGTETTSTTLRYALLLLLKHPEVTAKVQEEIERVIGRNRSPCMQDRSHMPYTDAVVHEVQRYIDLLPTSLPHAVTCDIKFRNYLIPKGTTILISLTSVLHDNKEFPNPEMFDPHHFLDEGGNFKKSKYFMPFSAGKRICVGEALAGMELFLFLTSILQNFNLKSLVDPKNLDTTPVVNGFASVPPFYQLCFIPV
rat CYP3A2, Cyp3a2 (gene 266682), sequence (P05183 whole entry, looked up): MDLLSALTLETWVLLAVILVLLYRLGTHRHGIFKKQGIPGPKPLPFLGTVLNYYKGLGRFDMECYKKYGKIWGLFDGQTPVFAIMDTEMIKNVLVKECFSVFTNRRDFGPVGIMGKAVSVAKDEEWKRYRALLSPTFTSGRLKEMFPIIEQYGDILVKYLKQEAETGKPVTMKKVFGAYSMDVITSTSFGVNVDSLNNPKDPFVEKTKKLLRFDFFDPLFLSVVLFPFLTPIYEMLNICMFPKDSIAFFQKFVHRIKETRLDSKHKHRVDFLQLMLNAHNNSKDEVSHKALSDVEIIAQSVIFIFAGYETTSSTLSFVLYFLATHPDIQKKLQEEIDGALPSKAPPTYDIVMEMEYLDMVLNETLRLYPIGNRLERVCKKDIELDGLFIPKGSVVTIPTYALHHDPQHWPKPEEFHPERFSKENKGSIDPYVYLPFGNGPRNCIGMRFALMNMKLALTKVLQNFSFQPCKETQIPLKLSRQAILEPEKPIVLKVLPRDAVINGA
human CYP1A1, CYP1A1 (gene 1543), sequence (P04798 whole entry, looked up): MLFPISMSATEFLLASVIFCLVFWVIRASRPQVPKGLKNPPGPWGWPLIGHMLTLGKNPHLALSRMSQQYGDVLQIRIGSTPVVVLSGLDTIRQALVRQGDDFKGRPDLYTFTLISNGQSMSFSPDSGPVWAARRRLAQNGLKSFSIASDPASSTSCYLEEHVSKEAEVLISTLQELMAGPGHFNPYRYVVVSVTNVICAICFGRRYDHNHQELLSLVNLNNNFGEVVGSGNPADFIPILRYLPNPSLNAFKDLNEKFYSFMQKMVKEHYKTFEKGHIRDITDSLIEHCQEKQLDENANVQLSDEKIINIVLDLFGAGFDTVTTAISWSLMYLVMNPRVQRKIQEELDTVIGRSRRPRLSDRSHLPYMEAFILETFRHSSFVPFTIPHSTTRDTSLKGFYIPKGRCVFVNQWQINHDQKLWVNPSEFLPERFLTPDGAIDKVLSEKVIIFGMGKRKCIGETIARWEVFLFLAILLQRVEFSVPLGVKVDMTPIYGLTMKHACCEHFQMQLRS
rat CYP2A1, Cyp2a1 (gene 24894), sequence (P11711 whole entry, looked up): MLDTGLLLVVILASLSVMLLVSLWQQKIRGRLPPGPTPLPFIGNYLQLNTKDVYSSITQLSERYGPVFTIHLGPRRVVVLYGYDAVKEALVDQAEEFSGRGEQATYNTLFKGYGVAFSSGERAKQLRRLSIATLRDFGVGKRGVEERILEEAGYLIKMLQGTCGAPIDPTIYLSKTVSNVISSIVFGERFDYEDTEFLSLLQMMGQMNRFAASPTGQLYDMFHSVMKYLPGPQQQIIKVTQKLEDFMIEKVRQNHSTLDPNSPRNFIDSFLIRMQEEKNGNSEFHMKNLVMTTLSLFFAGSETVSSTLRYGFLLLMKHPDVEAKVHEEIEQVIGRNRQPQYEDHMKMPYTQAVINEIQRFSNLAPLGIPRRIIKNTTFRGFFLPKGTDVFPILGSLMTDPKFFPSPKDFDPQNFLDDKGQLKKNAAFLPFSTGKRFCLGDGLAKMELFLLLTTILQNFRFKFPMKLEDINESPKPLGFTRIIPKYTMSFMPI
rat CYP2C11, Cyp2c11 (gene 29277), sequence (P08683 whole entry, looked up): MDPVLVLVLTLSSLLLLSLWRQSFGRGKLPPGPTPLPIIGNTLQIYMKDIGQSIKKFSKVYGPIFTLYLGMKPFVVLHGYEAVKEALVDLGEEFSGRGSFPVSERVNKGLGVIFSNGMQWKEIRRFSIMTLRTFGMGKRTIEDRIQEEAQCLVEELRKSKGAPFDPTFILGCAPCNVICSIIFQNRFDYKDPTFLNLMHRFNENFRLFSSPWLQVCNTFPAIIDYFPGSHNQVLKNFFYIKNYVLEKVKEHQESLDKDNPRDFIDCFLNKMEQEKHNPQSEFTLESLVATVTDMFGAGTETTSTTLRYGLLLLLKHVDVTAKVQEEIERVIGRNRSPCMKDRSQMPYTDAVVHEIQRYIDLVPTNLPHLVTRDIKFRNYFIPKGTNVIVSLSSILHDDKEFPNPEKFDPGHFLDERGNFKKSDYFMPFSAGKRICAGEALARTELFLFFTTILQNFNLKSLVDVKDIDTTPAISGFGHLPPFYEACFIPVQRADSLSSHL
rat CYP2A2, Cyp2a2 (gene 24895), sequence (P15149 whole entry, looked up): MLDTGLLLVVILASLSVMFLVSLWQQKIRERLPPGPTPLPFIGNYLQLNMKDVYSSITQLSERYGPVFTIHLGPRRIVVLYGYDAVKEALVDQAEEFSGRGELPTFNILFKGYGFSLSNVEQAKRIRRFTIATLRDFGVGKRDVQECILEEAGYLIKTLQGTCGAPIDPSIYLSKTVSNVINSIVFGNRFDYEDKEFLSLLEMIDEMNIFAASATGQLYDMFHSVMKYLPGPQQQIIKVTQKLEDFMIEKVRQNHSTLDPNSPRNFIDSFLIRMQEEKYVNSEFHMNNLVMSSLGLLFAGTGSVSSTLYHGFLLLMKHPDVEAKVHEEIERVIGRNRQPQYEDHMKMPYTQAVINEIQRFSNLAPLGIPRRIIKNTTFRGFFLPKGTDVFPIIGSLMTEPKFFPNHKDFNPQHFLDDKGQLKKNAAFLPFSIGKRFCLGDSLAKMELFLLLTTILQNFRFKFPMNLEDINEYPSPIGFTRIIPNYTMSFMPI
human CYP2B6, CYP2B6 (gene 1555), sequence (P20813 whole entry, looked up): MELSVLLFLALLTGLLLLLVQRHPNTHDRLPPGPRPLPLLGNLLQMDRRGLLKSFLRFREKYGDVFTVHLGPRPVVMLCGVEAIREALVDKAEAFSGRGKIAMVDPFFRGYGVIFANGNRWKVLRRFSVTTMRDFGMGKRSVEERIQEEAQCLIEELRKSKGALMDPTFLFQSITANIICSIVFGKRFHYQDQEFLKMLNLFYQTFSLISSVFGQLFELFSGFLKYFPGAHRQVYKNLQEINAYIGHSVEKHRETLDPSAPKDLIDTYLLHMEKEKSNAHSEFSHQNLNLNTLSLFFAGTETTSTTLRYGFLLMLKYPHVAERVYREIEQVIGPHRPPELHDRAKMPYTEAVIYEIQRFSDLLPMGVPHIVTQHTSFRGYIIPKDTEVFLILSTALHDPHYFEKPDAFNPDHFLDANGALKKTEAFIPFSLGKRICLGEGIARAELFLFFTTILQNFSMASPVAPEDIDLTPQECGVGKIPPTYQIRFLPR
rat CYP2D2, Cyp2d26 (gene 25053), sequence (P10634 whole entry, looked up, canonical isoform): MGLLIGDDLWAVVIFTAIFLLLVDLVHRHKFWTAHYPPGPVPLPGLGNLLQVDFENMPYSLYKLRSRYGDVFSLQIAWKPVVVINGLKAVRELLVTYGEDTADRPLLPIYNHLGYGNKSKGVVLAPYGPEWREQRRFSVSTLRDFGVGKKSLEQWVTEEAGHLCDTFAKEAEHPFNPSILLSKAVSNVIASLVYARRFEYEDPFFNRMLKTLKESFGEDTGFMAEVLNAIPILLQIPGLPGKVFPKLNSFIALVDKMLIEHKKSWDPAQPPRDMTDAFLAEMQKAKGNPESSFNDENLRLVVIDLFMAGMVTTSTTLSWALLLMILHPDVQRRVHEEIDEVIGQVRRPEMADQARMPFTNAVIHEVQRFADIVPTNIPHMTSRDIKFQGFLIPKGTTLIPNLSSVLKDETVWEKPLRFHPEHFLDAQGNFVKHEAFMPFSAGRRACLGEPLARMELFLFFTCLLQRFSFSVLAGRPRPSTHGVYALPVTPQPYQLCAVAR
human Beta-secretase (BACE), BACE1 (gene 23621), sequence (P56817 whole entry, looked up): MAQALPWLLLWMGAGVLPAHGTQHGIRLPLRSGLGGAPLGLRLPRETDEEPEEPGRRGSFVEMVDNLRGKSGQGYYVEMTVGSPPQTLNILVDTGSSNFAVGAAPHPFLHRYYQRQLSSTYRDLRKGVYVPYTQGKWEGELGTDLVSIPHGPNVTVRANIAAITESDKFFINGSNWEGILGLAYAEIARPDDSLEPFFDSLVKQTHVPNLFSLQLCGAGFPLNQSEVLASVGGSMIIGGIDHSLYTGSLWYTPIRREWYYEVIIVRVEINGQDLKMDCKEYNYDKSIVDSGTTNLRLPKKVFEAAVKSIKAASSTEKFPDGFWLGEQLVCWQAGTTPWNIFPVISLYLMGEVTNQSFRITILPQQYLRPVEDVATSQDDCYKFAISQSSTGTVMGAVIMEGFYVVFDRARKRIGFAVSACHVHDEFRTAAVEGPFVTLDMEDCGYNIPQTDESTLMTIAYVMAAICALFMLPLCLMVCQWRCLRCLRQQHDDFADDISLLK

In the case of `COC(=O)c1c(Cl)nn(C)c1S(=O)(=O)NC(=O)Nc1nc(OC)cc(OC)n1`, the AC50 in assay [1] is 2.89 µM (active).

On to `CCCCC(CC)COC(=O)c1ccccc1C(=O)O` (stereo not given), for which the figures for the AC50 in assay [1] and in assay [2] were 5.35 µM (active) and 7130 nM (active), respectively.

Regarding `N#CSCSc1nc2ccccc2s1`, the AC50 in assay [3] is 1870 nM (active); in assay [4], 1.99 µM (active) and 1.9 µM (active); in [1], 1.77 µM (active) and 5.62 µM (active); in assay [2] it was 4760 nM (active); in assay [5], 9170 nM (active); in assay [6], 7060 nM (active).

With `c1ccc2[nH]c(-c3cscn3)nc2c1`, in [7], the concentration at half-maximal activity (AC50) is 4650 nM (active).

`COC(=O)c1ccccc1C(=O)O`: the molecule was called inactive in assay [7] and in [8]. The AC50 in assay [2] is 5840 nM (active).

For the molecule `C=CCOC(Cn1ccnc1)c1ccc(Cl)cc1Cl` (stereo not given), the AC50 in [7] was 1550 nM (active); in assay [3], 188 nM (active); in assay [4] it was 3.95 µM (active); in [1], 0.379 µM (active); in [2] it was 62 nM (active); in assay [8] it was 187 nM (active). In addition, the AC50 in assay [9] was 17.5 nM (active); in [5], 463 nM (active); in the assay on rat CYP2C6, gene 293989 it was 452 nM (active); in [10], 125 nM (active); in [6], 874 nM (active).

For `CCOC(=O)NCCOc1ccc(Oc2ccccc2)cc1`, the figures for the AC50 in [4], in [1] and in [2] were 1.98 µM (active), 10 µM (active) and 816 nM (active), respectively.

For the molecule `Oc1ccc(C(c2ccc(O)cc2)C(Cl)(Cl)Cl)cc1`, the half-maximal activity concentration (AC50) was 10000 nM (active) in assay [7]; 2.08 µM (active) in assay [1]; 7750 nM (active) in [11]; 1030 nM (active) in assay [2]; 1290 nM (active) in assay [8]; 1020 nM (active) in assay [9]. Besides, the half-maximal activity concentration (AC50) in assay [5] was 188 nM (active); with rat CYP2C6, gene 293989, 2570 nM (active); in assay [12] it was 883 nM (active); in [10], 2740 nM (active); in assay [6], 2700 nM (active); in assay [13], 10100 nM (active). Further, in [14], the concentration at half-maximal activity (AC50) was 4960 nM (active).
